In PubChem BioAssay (EPA / NIEHS):
Several values for one entry are separate records, joined by “and”; a condition that tells them apart may be missing. Equal values may be shown once. Inconclusive results are not listed. More than one record can exist for a structure, and the calls need not agree. Activity calls are given as the source filed them. How the source made its calls, unless noted: active means hit-call score of the fitted dose curve at least 0.9, where 1 is the maximum; inactive means score below 0.9.

How the values were obtained:
[1] = CCTE_Shafer_MEA_acute_burst_percentage_std: CCTE's Neural Acute Assay for Standard Deviation of Burst Percentage, Shafer Lab (AID 2284018);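 further: fitted in the negative direction so actives lower burst percentage SD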
Outline: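 Value is percent change from baseline in the across-electrode SD of spikes-in-bursts percentage, wells with >/= 10 active electrodes. Acute 40-min exposure to 0.03-40 uM on DIV 13 or 15 rat cortical cultures, recorded at 37 C after 40-min baseline.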

[2] = CCTE_Shafer_MEA_acute_per_network_burst_spike_number_mean: CCTE's Neural Acute Assay for Average Number of Spikes in a Network Burst, Shafer Lab (AID 2284019);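 on AC50: curve fitted for loss of signal so actives reduce spikes per network burst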
Outline: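 Read-out is mean spike count per network burst, taken as percent change between a 40-min pre-exposure and a 40-min post-exposure recording per well. Rat primary cortical neurons on MEAs at 37 C, DIV 13 or 15; compounds at 0.03-40 uM.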

[3] = CCTE_Shafer_MEA_acute_per_network_burst_spike_number_std: CCTE's Neural Acute Assay for Standard Deviation of Number of Spikes in a Network Burst, Shafer Lab (AID 2284020);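 further: fitted for decrease in spike-number SD versus DMSO so actives lower it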
Outline: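 Spontaneous network activity of primary rat cortical neurons is recorded extracellularly before and after a 40-min compound exposure (0.03-40 uM) at 37 C. The endpoint is the well's percent change in burst spike-number SD.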

[4] = CCTE_Shafer_MEA_acute_per_network_burst_electrodes_number_mean: CCTE's Neural Acute Assay for Mean Number of Electrodes in a Network Burst, Shafer Lab (AID 2284021);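 further: curves fitted for decreases only so hits reduce electrodes per burst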
Outline: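 Rat primary cortical neurons on 48-well MEAs, DIV 13 or 15, were treated at 0.03-40 uM. Spikes were detected at 8x rms noise and recorded at 37 C. The mean electrodes per network burst in a 40 min exposure recording was expressed as percent change from a 40 min baseline.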

[5] = CCTE_Shafer_MEA_acute_network_burst_percentage: CCTE's Neural Acute Assay for Percentage of Network Bursts, Shafer Lab (AID 2284022);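 further: curves fitted for loss so actives lower network burst percentage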
Outline: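 Rat primary cortical neuron networks on 48-well MEA plates, DIV 13 or 15, treated acutely with compound (0.03-40 uM, at least three wells). Percent of spikes within network bursts compared between 40-min recordings before and during exposure at 37 C, expressed as percent change.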

[6] = CCTE_Shafer_MEA_acute_cross_correlation_area: CCTE's Neural Acute Assay for Area of Cross Correlation, Shafer Lab (AID 2284024);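 further: curves fitted for loss of cross-correlation area so actives lower synchrony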
Outline: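 Rat primary cortical neurons on 48-well MEA, DIV 13 or 15; compounds 0.03-40 uM. Baseline and post-exposure 40 min recordings at 37 C; percent change in area under pooled inter-electrode cross-correlation near zero lag, relative to DMSO.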

[7] = CCTE_Shafer_MEA_acute_cross_correlation_HWHM: CCTE's Neural Acute Assay for Cross Correlation at Half Width at Half Maximum, Shafer Lab (AID 2284026);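 further: percent change per well from pre-dose baseline in spike cross-correlogram half width; hits are a decrease in cross-correlogram half width relative to DMSO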
Outline: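 Rat primary cortical neurons on 48-well MEA plates; 40-min baseline and 40-min post-exposure recordings at 37 C on DIV 13 or 15, compounds 0.03-40 uM. Spikes detected at 8x rms noise; percent change in cross-correlogram HWHM per well vs baseline.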

[8] = CCTE_Shafer_MEA_acute_synchrony_index: CCTE's Neural Acute Assay for Synchrony, Shafer Lab (AID 2284027);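 further: network synchrony index of spontaneous spiking in primary rat cortical neurons on MEAs; fitted for loss of signal so actives lower synchrony relative to DMSO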
Outline: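 Primary rat cortical neurons on 16-electrode MEA wells were recorded 40 min at baseline (DIV 13 or 15) and 40 min after compound (0.03-40 uM) at 37 C. Synchrony index (0-1) expressed as percent change from baseline, versus DMSO.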

[9] = target: Estrogen receptor (Homo sapiens) (UniProt P03372); assay: CCTE_Deisenroth_AIME_384WELL_LUC_Active: CCTE's 384-well Estrogen Receptor Transactivation Assay with AIME metabolic competence (ERTA luciferase; metabolism positive), Deisenroth Lab (AID 2284030; active means hit-call score of the fitted dose curve at least 0.9, where 1 is the maximum)
Estrogen receptor (Homo sapiens), sequence (P03372 whole entry, looked up): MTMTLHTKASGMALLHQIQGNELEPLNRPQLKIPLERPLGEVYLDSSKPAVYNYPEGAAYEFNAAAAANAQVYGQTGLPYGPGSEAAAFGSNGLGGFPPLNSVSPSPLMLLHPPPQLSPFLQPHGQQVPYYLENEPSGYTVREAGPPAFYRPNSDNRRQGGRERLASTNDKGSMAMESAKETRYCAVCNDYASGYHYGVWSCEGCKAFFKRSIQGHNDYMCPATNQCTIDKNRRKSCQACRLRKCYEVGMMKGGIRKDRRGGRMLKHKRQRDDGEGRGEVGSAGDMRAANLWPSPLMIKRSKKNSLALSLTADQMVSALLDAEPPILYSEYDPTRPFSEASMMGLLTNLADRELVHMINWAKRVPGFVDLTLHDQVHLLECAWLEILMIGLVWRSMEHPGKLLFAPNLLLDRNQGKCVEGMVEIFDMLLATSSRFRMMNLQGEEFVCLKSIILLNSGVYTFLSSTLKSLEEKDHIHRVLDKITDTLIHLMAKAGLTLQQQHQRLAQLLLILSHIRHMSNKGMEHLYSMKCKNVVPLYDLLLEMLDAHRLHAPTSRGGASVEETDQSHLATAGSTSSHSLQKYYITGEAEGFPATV
Outline: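 Chemicals (10-point, 0.002-200 uM) were first incubated 2 hours with alginate-immobilized induced male Sprague Dawley rat liver S9. The conditioned medium was then applied to VM7Luc4E2 cells for 24 hours, with ER luciferase induction read by luminescence relative to 17beta-estradiol.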

[10] = target: Estrogen receptor (Homo sapiens) (UniProt P03372); assay: CCTE_Deisenroth_AIME_384WELL_LUC_Shift: CCTE's 384-well Estrogen Receptor Transactivation Assay with AIME metabolic competence data shift (ERTA luciferase; difference in metabolism positive and negative), Deisenroth Lab (AID 2284041);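 further: shift is response with S9 minus without S9 so positive means metabolism raised ER signal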
Outline: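 Test chemicals (0.002–200 uM, 10-point) were pre-incubated 2 h with alginate microspheres containing phenobarbital/beta-naphthoflavone-induced male Sprague Dawley rat liver S9 or water, then medium was transferred to VM7Luc4E2 cells for 24 h luciferase readout; shift = S9-positive minus S9-negative normalized response.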

[11] = CCTE_Deisenroth_AIME_384WELL_CTox_Active: Cytotoxicity Assessment (CTOX) in CCTE's 384-well Estrogen Receptor Transactivation Assay with AIME metabolic competence (metabolism positive), Deisenroth Lab (AID 2284037; active means hit-call score of the fitted dose curve at least 0.9, where 1 is the maximum;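 further: chemicals first conditioned 2 h by alginate-bound induced rat liver S9 before cells; activity means signal loss indicating cell death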)
Outline: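 Cytotoxicity in VM7Luc4E2 breast cells, 24 hour, measured as protease-substrate fluorescence loss, after 2-hour metabolic conditioning with induced rat hepatic S9 in alginate microspheres. Concentrations 0.002 - 200 uM, 10 points, bidirectional fitting.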

[12] = CCTE_Deisenroth_AIME_384WELL_CTox_Inactive: Cytotoxicity Assessment (CTOX) in CCTE's 384-well Estrogen Receptor Transactivation Assay without AIME metabolic competence (metabolism negative), Deisenroth Lab (AID 2284039; active means hit-call score of the fitted dose curve at least 0.9, where 1 is the maximum;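 further: cell viability via live-cell protease substrate cleaved to fluorescent probe; cells exposed 24 h to medium preincubated 2 h with alginate-water beads without S9; loss of fluorescence signal means loss of viability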)
Outline: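 Metabolism-negative arm: chemicals (10-point, 0.002 - 200 uM) preincubated 2 h with alginate-water lids, medium moved onto VM7Luc4E2 cells for 24 h. Fluorescent live-cell protease readout; bidirectional curve fit.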

[13] = CCTE_Shafer_MEA_dev_firing_rate_mean: CCTE's Neural Network Formation Assay for Mean Firing Rate, Shafer Lab (AID 2284031);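 on AC50: curve fitted for loss of firing so AC50 reflects decreased mean firing rate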
Outline: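 Primary rat cortical neurons on 48-well, 16-electrode MEAs (PEI-coated, laminin at plating), exposed from day 0 with compound renewed at DIV 5 and 9. Spikes recorded DIV 5, 7, 9, 12; well-mean firing rate collapsed to trapezoidal AUC, loss-of-signal vs DMSO.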

[14] = CCTE_Shafer_MEA_dev_per_burst_spike_percent: CCTE's Neural Network Formation Assay for Percent of Spikes in a Burst, Shafer Lab (AID 2284032);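 further: fitted as a decrease in burst spike percentage below DMSO baseline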
Outline: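 Rat primary cortical neurons on 16-electrode MEA wells, dosed from plating day 0 for 12 days with renewal on DIV 5 and 9; spikes-in-bursts percentage averaged over bursting electrodes, collapsed as AUC across days 5, 7, 9, 12; loss direction versus DMSO.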

[15] = CCTE_Shafer_MEA_dev_active_electrodes_number: CCTE's Neural Network Formation Assay for Number of Active Electrodes, Shafer Lab (AID 2284040; active means hit-call score of the fitted dose curve at least 0.9, where 1 is the maximum;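 further: potency for loss of active electrodes versus DMSO so lower counts are hits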)
Outline: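 Rat cortical primary cultures, 1.5 x 10^5 cells/well, PEI-coated MEA, laminin drop. Continuous exposure DIV 0–12; full media/compound change DIV 5, 9. Readout: electrodes with mean firing ≥5 spikes/min; AUC across days; loss vs DMSO.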

[16] = CCTE_Shafer_MEA_dev_burst_rate: CCTE's Neural Network Formation Assay for Burst Rate, Shafer Lab (AID 2284042);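 further: potency for loss of burst rate below DMSO control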
Outline: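 Cells plated, treated day 0; recorded DIV 5, 7, 9, 12; fed and re-treated DIV 5, 9. Endpoint: bursts per recording time, active-electrode well mean, trapezoidal AUC, fitted in decreasing direction against DMSO baseline.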

[17] = CCTE_Shafer_MEA_dev_bursting_electrodes_number: CCTE's Neural Network Formation Assay for Number of Bursting Electrodes, Shafer Lab (AID 2284043; active means hit-call score of the fitted dose curve at least 0.9, where 1 is the maximum;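 further: potency is for loss of bursting electrodes relative to DMSO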)
Outline: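 Read-out is the per-well number of electrodes bursting at least once every 2 minutes, recorded on days 5, 7, 9 and 12 and collapsed by trapezoidal area under the curve. Cultures were primary rat cortical neurons on MEA plates, treated continuously from plating.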

[18] = CCTE_Shafer_MEA_dev_per_burst_interspike_interval: CCTE's Neural Network Formation Assay for Burst Interspike Interval, Shafer Lab (AID 2284044);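 further: mean spike spacing inside bursts as AUC over recordings on days 5 7 9 12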;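 on AC50: potency for a decrease of within-burst interspike interval below DMSO level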
Outline: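 Primary rat cortical neurons on 48-well MEA plates, exposed from day 0 through day 12, treatment renewed at DIV 5 and 9. Within-burst interspike interval recorded days 5, 7, 9, 12, well-averaged, summarised as AUC; negative fit versus DMSO.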

[19] = CCTE_Shafer_MEA_dev_burst_duration_mean: CCTE's Neural Network Formation Assay for Mean Burst Duration, Shafer Lab (AID 2284045);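 on AC50: curve fitted for loss meaning shorter burst duration than DMSO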
Outline: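 Read-out: average first-to-last-spike interval within single-electrode bursts, averaged over bursting electrodes per well, then summarised as area under the curve across days 5, 7, 9 and 12. Developing rat cortical networks were exposed from day 0.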

[20] = CCTE_Shafer_MEA_dev_interburst_interval_mean: CCTE's Neural Network Formation Assay for Mean Interburst Interval, Shafer Lab (AID 2284046);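 further: well-mean interburst interval of bursting electrodes as AUC over four recording days; curve fitted for decrease in interburst interval relative to DMSO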
Outline: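 Developing rat cortical networks on 48-well MEAs receive compound from the day of plating. Burst intervals from each active electrode are averaged per well, and AUC over the recording days is fitted in the negative direction against DMSO.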

Measured: AC50

O=C1c2ccccc2C(=O)N1SC(Cl)(Cl)Cl
active: [5] 28.8 µM
inactive: [1] | [2] | [3] | [4] | [6] | [7] | [8]

CNC(=O)Oc1ccccc1OC(C)C
inactive: [9] | [10]

CCCN(CCOc1c(Cl)cc(Cl)cc1Cl)C(=O)n1ccnc1
inactive: [1] | [4] | [5] | [6] | [7] | [8]
active: [2] 33.6 µM | [3] 32.6 µM

C[C@H]1[C@H](c2ccc(Cl)cc2)SC(=O)N1C(=O)NC1CCCCC1
inactive: [4] | [5] | [6] | [9] | [11] | [12] | [10]
active: [1] 28.4 µM | [2] 9.24 µM | [3] 20 µM | [7] 23.5 µM | [8] 20 µM

CC[C@H](C)[C@H]1O[C@]2(C=C[C@@H]1C)C[C@@H]1C[C@@H](C/C=C(\C)[C@@H](O[C@H]3C[C@H](OC)[C@@H](O[C@H]4C[C@H](OC)[C@@H](O)[C@H](C)O4)[C@H](C)O3)[C@@H](C)/C=C/C=C3\CO[C@@H]4[C@H](O)C(C)=C[C@@H](C(=O)O1)[C@]34O)O2 (tested in a mixture with another compound)
inactive: [5]
active: [1] 0.0752 µM | [2] 0.0134 µM | [3] 0.00528 µM | [4] 0.05 µM | [6] 0.00277 µM | [7] 0.0109 µM | [8] 0.165 µM | [13] 0.611 nM and 1.02 nM | [14] 9.62 nM and 1.82 nM | [15] 3.93 nM and 1.65 nM | [16] 1.57 nM and 0.778 nM | [17] 3.82 nM and 1.05 nM | [18] 1.37 nM and 2.71 nM | [19] 1.34 nM and 0.41 nM | [20] 12.2 nM and 2.7 nM

CCc1ccc(C(=O)NN(C(=O)c2cc(C)cc(C)c2)C(C)(C)C)cc1
inactive: [9] | [11] | [12] | [10]

O=S1OCC2C(CO1)C1(Cl)C(Cl)=C(Cl)C2(Cl)C1(Cl)Cl (centres undefined)
inactive: [1] | [3] | [4] | [5] | [6] | [7] | [8] | [13] | [11] | [12] | [10] | [18] | [19] | [20]
active: [1] 0.102 µM | [2] 230 nM and 56 nM | [3] 0.348 µM | [4] 0.177 µM | [5] 24.4 µM | [6] 0.0502 µM | [7] 19.8 µM | [8] 23.7 µM | [9] 13.8 µM | [14] 8.83 µM | [15] 8.87 µM | [16] 8.87 µM | [17] 8.62 µM

CCOC1Oc2ccc(OS(C)(=O)=O)cc2C1(C)C (centres undefined)
inactive: [10]
active: [11] 100 µM | [12] 100 µM

CNC(=O)/C=C(\C)OP(=O)(OC)OC
inactive: [1] | [2] | [3] | [4] | [5] | [6] | [7] | [8] | [9] | [11] | [10]

COP(=S)(OC)Oc1ccc(SC)c(C)c1
active: [1] 33.2 µM | [7] 31.2 µM | [8] 29.1 µM
inactive: [2] | [3] | [4] | [5] | [6]
